# Source: PubChem BioAssay (NCI)
# About 83,000 compounds went through this panel and 20% of them were active in at least one assay; those are over-represented in the sample as a whole.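 Single-dose data. Exposure time 48 hours. Values below 10 considered active.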 A number with no mark means an inactive call. Calls of active or inactive are those of the source.
# Tests used:
# Assay in all cases: NCI-60 one-dose screen, 48 h (100 = growth as untreated, 0 = no growth, -100 = all killed)
# Conditions in all cases: 10 µM unless noted
# NCI-H226 lung = test system: NCI-H226 lung
# NCI-H322M lung = test system: NCI-H322M lung
# HOP-62 NSCLC = test system: HOP-62 NSCLC
# NCI-H460 lung = test system: NCI-H460 lung
# HOP-92 NSCLC = test system: HOP-92 NSCLC
# NCI-H522 lung = test system: NCI-H522 lung
# A549/ATCC NSCLC = test system: A549/ATCC NSCLC
# 786-0 renal = test system: 786-0 renal
# COLO 205 colon = test system: COLO 205 colon
# DU-145 prostate = test system: DU-145 prostate
# K-562 leukemia = test system: K-562 leukemia
# MALME-3M melanoma = test system: MALME-3M melanoma
# MDA-MB-231 breast = test system: MDA-MB-231 breast
# RXF 393 renal = test system: RXF 393 renal
# SF-268 CNS = test system: SF-268 CNS
# SF-295 CNS = test system: SF-295 CNS
# SF-539 CNS = test system: SF-539 CNS
# UACC-257 melanoma = test system: UACC-257 melanoma
# M14 melanoma = test system: M14 melanoma
# NCI-H23 lung = test system: NCI-H23 lung
SMILES,growth (NCI-H226 lung),growth (NCI-H322M lung),growth (HOP-62 NSCLC),growth (NCI-H460 lung),growth (HOP-92 NSCLC),growth (NCI-H522 lung),growth (A549/ATCC NSCLC),growth (786-0 renal),growth (COLO 205 colon),growth (DU-145 prostate),growth (K-562 leukemia),growth (MALME-3M melanoma),growth (MDA-MB-231 breast),growth (RXF 393 renal),growth (SF-268 CNS),growth (SF-295 CNS),growth (SF-539 CNS),growth (UACC-257 melanoma),growth (M14 melanoma),growth (NCI-H23 lung)
C#CCOc1cc(N(CC)CC)ccc1C(C(=O)NC(C)(C)C)N(C(=O)C1CCc2cc(F)ccc2O1)c1ccccc1F (stereo unspecified),34.4%,72.2%,49.5%,30.1%,18.6%,31.2%,35.2%,44.1%,12.9%,58.4%,17%,57.7%,53.4%,40.4%,38.4%,19.9%,50.7%,30.2%,39%,–
CC(=O)c1c(N)c(C#N)cn1-c1ccc(Cl)cc1Cl,80.6%,101%,94.6%,111%,98.6%,82.3%,95.8%,99.2%,105%,113%,95.1%,107%,99.7%,104%,107%,116%,99.9%,106%,98.9%,–
CC12CC[C@@H]3[C@]4(C)COC(c5c(F)cccc5F)O[C@@H]4CC[C@@]3(C)[C@@H]1CC(C1=CCOC1=O)O2 (stereo partly specified),63.6%,79.9%,56.2%,96.3%,-3.83% (active),55.4%,70.3%,46.8%,91.7%,76.6%,66.6%,60.4%,36.5%,83.8%,70.3%,69.1%,33.8%,64.6%,66.5%,–
Nc1nc(-c2ccccc2)c(N=Nc2ccc(Cl)cc2[N+](=O)[O-])s1,77.4%,94.2%,90.9%,105%,68%,82.7%,95.3%,93.4%,101%,112%,96.1%,109%,95.5%,106%,87.7%,101%,86.5%,103%,98.3%,–
CC1[C@H]2[C@H](C[C@H]3[C@@H]4CC=C5c6sc(Nc7ccccc7F)nc6CC[C@]5(C)[C@H]4CC[C@@]32C)O[C@]12CC[C@@H](C)CO2 (stereo partly specified),-29.2% (active),-31.4% (active),-62.4% (active),-62.6% (active),-59.2% (active),-66.5% (active),-63.5% (active),-82.1% (active),-88.3% (active),-48.6% (active),1.23% (active),-73.9% (active),-57.5% (active),-88.7% (active),-53.5% (active),-75.5% (active),-87.9% (active),-85.1% (active),-87.8% (active),–
CCOC(=O)C1=C(N)N(c2ccccc2)C2=C(C(=O)CC(C)(C)C2)C1c1ccc([N+](=O)[O-])cc1 (stereo unspecified),88%,97.9%,99%,89.8%,106%,79.2%,91.5%,93.7%,101%,106%,83.7%,120%,97.4%,101%,106%,96.2%,94.3%,112%,99.5%,–
CC1(C)CC[C@]2(C(=O)O)CC[C@]3(C)C(=CCC4[C@@]5(C)C[C@@H](O)[C@@H]6OC(c7ccccc7F)OC[C@@]6(C)C5CC[C@]43C)C2C1 (stereo partly specified),27.9%,13.5%,22.1%,3.39% (active),5.75% (active),5.45% (active),14.2%,16.8%,-44% (active),20%,12.8%,28.6%,20.5%,-14.5% (active),14.3%,-0.465% (active),5.14% (active),24.2%,17.8%,–
C#CCOc1ccc(/C=N/Nc2nc(-c3cc4cc(Br)ccc4oc3=O)cs2)cc1OC,29.8%,77.8%,51.7%,43.4%,45.5%,34.3%,49.5%,50.8%,88.1%,69.1%,58%,59.4%,36.3%,58.1%,59.6%,24.2%,25.1%,86.4%,79.4%,–
COc1cc2oc(-c3cccc(NC(=O)[C@H](CC(N)=O)NC(=O)OC(C)(C)C)c3)cc(=O)c2c(OC)c1OC,92.7%,101%,104%,89.1%,74.9%,73.7%,95%,88.2%,109%,97.1%,77.1%,107%,97.7%,69.4%,90.2%,103%,78%,112%,115%,–
COc1ccc(/C=N/NC(=O)Cn2nc(Cc3ccc(OC)cc3)c3onc(C)c3c2=O)cc1,49.6%,59%,42.8%,30.5%,-20% (active),58.1%,45.2%,-55.5% (active),55.7%,64%,53.9%,50.8%,57.8%,2.21% (active),65.4%,48.2%,47.6%,77%,63.9%,–
CCOC(=O)C1=C(N)N(c2ccccc2)C2=C(C(=O)CC(C)(C)C2)C1c1ccccc1Cl (stereo unspecified),76.3%,82.2%,94.1%,60.2%,68.9%,57.5%,75.6%,79.4%,65.3%,88.2%,41.5%,89.3%,84.8%,78.2%,80%,75%,100%,72.5%,50.8%,–
CSc1ccccc1NC(=O)c1ccc2nnn(/C(C#N)=C/c3ccccn3)c2c1,-94.6% (active),–,–,-44% (active),-80.8% (active),-96.4% (active),-27.2% (active),-98.5% (active),-83.1% (active),-97.9% (active),1.03% (active),-94.7% (active),–,-98.8% (active),6.52% (active),2.24% (active),-100% (active),-89.8% (active),-93.6% (active),-96.6% (active)
Cc1ccc(NC(=O)CN2CCN(c3ncnc4c3cnn4-c3ccccc3)CC2)cc1,76.5%,86.5%,95.6%,74%,90.9%,-41.1% (active),89.1%,105%,111%,92.5%,59.8%,90.8%,80.6%,86.7%,80.7%,116%,84.6%,92.8%,100%,–
CC12CC[C@@H]3[C@]4(C)COC(c5cn[nH]c5-c5cccc(Br)c5)O[C@@H]4CC[C@@]3(C)[C@@H]1CC(C1=CCOC1=O)O2 (stereo partly specified),37.8%,48.6%,70.3%,23.7%,–,24.9%,25%,53.1%,10.5%,53.5%,15%,37.7%,35.1%,6.19% (active),47%,34.9%,54.8%,41.8%,22.3%,–
CCN(CC)c1ccc(/C=N/Nc2nc(-c3ccc(Br)cc3)cs2)c(O)c1,31.7%,96.9%,110%,89.3%,104%,17%,90.5%,49.9%,58.3%,91.7%,4.62% (active),53.4%,95.9%,64.9%,99.7%,91.5%,52.3%,91.7%,54.5%,–
COc1ccc(NC(=O)Nc2ccc(OCc3ccc(F)cc3)cc2)cc1,12.4%,65.8%,44.5%,46%,21.3%,65.1%,58.9%,29.3%,97.7%,88.5%,82.6%,62.3%,53.5%,35%,61.3%,102%,0.894% (active),85.9%,77%,–
